Laboratory results taken from PubChem BioAssay (Tox21).
Results filed as inconclusive are left out. Activity calls are given as the source filed them. Calls follow the shape of the dose curve; as a rule, active = well fitted cell-killing curve with a large enough effect in the repeat runs; inconclusive = weak or mixed curves; inactive = flat fitted curve, though single readings scatter. Residues, ends and D or L forms follow the SMILES beside them.

Assay: qHTS assay to identify small molecule antagonists of the TGF-beta/Smad signaling pathway - cell viability counter screen (AID 1346824); also: nearly all actives have a fitted effect of over 50% in size
Details: SBE-bla HEK293T viability, CellTiter-Glo luminescence; series mostly up to 76.8 µM
From the text: U.S. Tox21 Program National Center for Advancing Translational Sciences [NCATS] NIH Chemical Genomics Center [NCGC] U.S. Environmental Protection Agency [EPA] National Institutes of Environmental Health Sciences [NIEHS] National Toxicology Program [NTP] U.S. Food and Drug Administration [FDA] Tox21 Assay Overview: Transforming growth factor beta (TGF-beta) superfamily consists of a large number of structurally related dimeric proteins that act as hormones or local mediators in regulating a wide range of biological functions. This superfamily includes TGF-betas themselves, the bone morphogenetic proteins (BMPs) and the activins. These ligands induce oligomerization of serine/threonine receptor kinases and phosphorylate the cytoplasmic signaling molecules of Smad protein family. CellSensor SBE-bla HEK 293T cell line (Life Technologies, Carlsbad, CA), responsive to TGF-beta was used to screen Tox21 10K compound library for identification of agonists/antagonists of the Smad signaling pathway. This cell line contains a beta-lactamase reporter gene under control of the Smad binding element (SBE) stably integrated into HEK 293T cells. Also cytotoxicity of the compounds was tested in parallel by measuring the cell viability using CellTiter-Glo assay system in the same wells.
Tox21 Assay Protocol Summary: SBE-bla HEK 293T cells were dispensed at 4,000/well in 5 uL of assay medium into black wall/clear-bottom 1536-well plates using a Multidrop Combi (ThermoFisher Scientific, Waltham, MA) dispenser. After the assay plates were incubated at 37 C and 5% CO2 for an overnight, 23 nL of compounds dissolved in DMSO, positive controls or DMSO only was transferred to the assay plate by a Pintool station (Kalypsys, San Diego, CA). Compound transfer was followed by the addition of 1 uL of 0.25 ng/mL TGF-beta1 or assay buffer using two separate tips of Flying Reagent Dispenser (FRD, Aurora Discovery, San Diego, CA). The assay plates were incubated at 37 C and 5% CO2 for 5 hr. One uL of LiveBLAzer B/G FRET substrate (Life Technologies) was added using a Flying Reagent Dispenser (FRD, Aurora Discovery, San Diego, CA) and the plates were incubated at room temperature for 2 hr. Fluorescence intensity (405 nm excitation, 460 nm and 530 nm emissions) was measured using an Envision plate reader (PerkinElmer, Shelton, CT). For cytotoxicity read, 4 uL of CellTiter-Glo reagent (Promega Corporation, Madison, WI) was added to each well of the assay plates using FRD. After 30 min incubation at room temperature, the luminescence intensity was measured using ViewLux plate reader (PerkinElmer).

| Structure (SMILES) | outcome |
| --- | --- |
| O=C(O)c1cc(N=Nc2ccc(S(=O)(=O)Nc3ccccn3)cc2)ccc1O | inactive |
| O=C(O)c1cccc([N+](=O)[O-])c1 | inactive |
| COc1ccc2[nH]cc(CCNC(C)=O)c2c1 | inactive |
| OCCc1ccccc1 | inactive |
| Nc1ccc(C(=O)O)cc1 | inactive |
| Cc1ccccc1C(OCCN(C)C)c1ccccc1 (stereo not given) | inactive |
| Cn1cc[nH]c1=S | inactive |
| CC(=O)NS(=O)(=O)c1ccc(N)cc1 | inactive |
| O=S(=O)(O)NC1CCCCC1 | inactive |
| Cn1c(=O)c2[nH]cnc2n(C)c1=O | inactive |
| C1N2CN3CN1CN(C2)C3 | inactive |
| Nc1ccc(O)c(C(=O)O)c1 | inactive |
| CCCCOC(=O)CC(CC(=O)OCCCC)(OC(C)=O)C(=O)OCCCC | inactive |
| COC(=O)[C@H](Cc1ccccc1)NC(=O)[C@@H](N)CC(=O)O (H-Asp-Phe-OMe) | inactive |
| CC(C)[C@@H]1CC[C@@H](C)C[C@H]1O | inactive |
| CCOc1ccc(NC(=O)CC(C)O)cc1 (stereo not given) | inactive |
| Cc1cn([C@H]2C[C@H](N=[N+]=[N-])[C@@H](CO)O2)c(=O)[nH]c1=O | inactive |
| O=C(O)c1cccnc1 | inactive |
| Nc1ccc(S(=O)(=O)Nc2nccs2)cc1 | inactive |
| Cc1ccc(C)c(OCCCC(C)(C)C(=O)O)c1 | inactive |

| Structure (SMILES) | outcome |
| --- | --- |
| O=S(=O)(O)c1ccc2cc(O)ccc2c1 | inactive |
| NC(=O)NC1NC(=O)NC1=O (stereo not given) | inactive |
| Nc1ccn([C@H]2CC[C@@H](CO)O2)c(=O)n1 | inactive |
| Nc1ccc(S(=O)(=O)c2ccc(N)cc2)cc1 | inactive |
| CC(O)CN(CCN(CC(C)O)CC(C)O)CC(C)O (stereo not given) | inactive |
| CCCC(O)C(CC)CO (stereo not given) | inactive |
| CCCN(CCC)S(=O)(=O)c1ccc(C(=O)O)cc1 | inactive |
| CC(O)CO (stereo not given) | inactive |
| O=C(O)C(=O)O | inactive |
| C[C@]12C=CC(=O)C=C1CC[C@@H]1[C@@H]2[C@@H](O)C[C@@]2(C)[C@H]1CC[C@]2(O)C(=O)CO | inactive |
| O=C(O)CCC(=O)O | inactive |
| O=C(C1CCCCC1)N1CC(=O)N2CCc3ccccc3C2C1 (stereo not given) | inactive |
| NS(=O)(=O)c1cc(C(=O)O)c(NCc2ccco2)cc1Cl | inactive |
| CC(=O)OCC(COC(C)=O)OC(C)=O | inactive |
| N=C(N)c1ccc(OCCCCCOc2ccc(C(=N)N)cc2)cc1 | inactive |
| CCCCCCCCCCCCCCCC(=O)O | inactive |
| CNC[C@H](O)c1cccc(O)c1 | inactive |
| CCCCC(CC)COC(=O)/C=C/c1ccc(OC)cc1 (stereo not given) | inactive |
| Cc1ccc(O)cc1 | inactive |
| O=c1ccc2ccccc2o1 | inactive |
